Data reported in ChEMBL document CHEMBL3433997, “St. Jude Leishmania screening dataset” (2016).

Key:
Format in all cases: functional
[1] = biological target: Solute carrier family 2, facilitated glucose transporter member 1 (Homo sapiens) (UniProt P11166); assay: ST_JUDE_LEISH: Cytotoxicity at 2uM final concentration against transgenic Leishmania Mexicana promastigotes LmGLUT1 that are glucose transport deficient and complemented with the human glucose transporter GLUT1. Activity is measured by DNA content using SYBR green in vitro
[2] = biological target: Hexose transporter 1 (Plasmodium falciparum) (UniProt O97467); assay: ST_JUDE_LEISH: Cytotoxicity at 2uM final concentration against transgenic Leishmania Mexicana promastigotes LmPfHT that are glucose transport deficient and complemented with the Plasmodium falciparum hexose transporter. Activity is measured by DNA content using SYBR green in vitro
[3] = biological target: Glucose transporter (Leishmania mexicana) (UniProt O61059); assay: ST_JUDE_LEISH: Cytotoxicity at 2uM final concentration against transgenic Leishmania Mexicana promastigotes LmGT2 that are glucose transport deficient and complemented with the L. Mexicana glucose transporter 2. Activity is measured by DNA content using SYBR green in vitro

Chain of Solute carrier family 2, facilitated glucose transporter member 1 (Homo sapiens) (P11166 whole entry): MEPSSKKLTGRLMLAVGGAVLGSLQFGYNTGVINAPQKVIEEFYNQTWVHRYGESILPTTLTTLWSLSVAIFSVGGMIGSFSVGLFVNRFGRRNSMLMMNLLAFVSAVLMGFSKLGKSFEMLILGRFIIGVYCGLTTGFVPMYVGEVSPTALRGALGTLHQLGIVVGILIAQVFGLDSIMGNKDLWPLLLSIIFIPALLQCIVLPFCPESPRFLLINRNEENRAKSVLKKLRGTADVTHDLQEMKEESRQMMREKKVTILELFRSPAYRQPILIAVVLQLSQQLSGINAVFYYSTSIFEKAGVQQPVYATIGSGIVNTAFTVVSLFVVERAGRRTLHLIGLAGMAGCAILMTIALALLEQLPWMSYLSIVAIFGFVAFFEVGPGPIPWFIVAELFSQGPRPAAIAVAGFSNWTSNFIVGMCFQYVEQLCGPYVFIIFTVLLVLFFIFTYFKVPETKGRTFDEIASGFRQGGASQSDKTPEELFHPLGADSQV

Compound | inhibition [1] [%] | inhibition [2] [%] | inhibition [3] [%]
CC=CCON1C(=N)NC(=N)NC1(C)C | 1.93 | 1.47 | 1.8
O=c1ccc(CNc2nc(NCCc3ccccc3)nc3cc(Cl)ccc23)c[nH]1 | 1.81 | 0.69 | 1.95
COc1ccc(Nc2ccnc3cc(-c4ccccn4)ccc23)cc1OC | 1.2 | 0.73 | -0.54
Nc1nc(N)c2c(Cl)c(CNc3cccc(C(=O)O)c3)ccc2n1 | 3.95 | 2.84 | 3.26
NOCCCOc1ccccc1 | 0.04 | -0.12 | 0.73
CCC(C)(C)c1ccc(OCCCC(=O)Nc2ccc(Cl)c([N+](=O)[O-])c2)c(C(C)(C)CC)c1 | 0.37 | 0.79 | 1.34
O=C(Nc1cccc(OC2CCN(Cc3ccsc3)CC2)c1)c1ccc(C(F)(F)F)cc1 | 0.75 | -0.04 | -1.05
COc1cc(Cc2cnc(N)nc2N)cc(OCCCCCC(=O)O)c1OC | 6.91 | 5.78 | 5.12
CCOC(=O)c1ccc(NC(=O)Nc2cccc(-c3cccc(-c4nc5ccccc5[nH]4)c3)c2)cc1 | 10.4 | 7.84 | 8.27
O=C(CCCCCNC(=O)c1ccc(O)c(-c2ccc(Cl)c(Cl)c2)c1)NCCN1CCCC1 | 1.19 | 0.7 | 1.56
O=C(Nc1ccc(OC2CCN(Cc3ccsc3)CC2)c(Cl)c1)c1ccco1 | 2.93 | 5.95 | 4.7
CC(C)C[C@@H](/C=N/NC(N)=O)NC(=O)[C@H](CC(C)C)NC(=O)[C@H](CC(C)C)NC(=O)OCc1ccccc1 | 5.02 | 6.9 | 4.41
COc1ccc(-c2csc3ncnc(Cl)c23)cc1OC | 3.91 | 3.53 | -0.23
Cc1cc(CN2CCCN(c3ccc4c(c3)CCN(Cc3ccc(-c5ncc[nH]5)cc3)CC4)CC2)n(C)n1 | -0.3 | -1.47 | -3.2
CCOc1cc(C(=O)NC2CC(C)(C)N(C)C(C)(C)C2)ccc1-c1nc2cc(Cl)c(Cl)cc2[nH]1 | 5.59 | 12.6 | 7.12
O=C(NCc1ccc(C(=O)N2CCC(N3CCCCC3)CC2)cc1)c1cc(-c2cccc(C(F)(F)F)c2)ccc1O | 7.73 | 6.4 | 7.14
CCCCCCCN1CCC(NC(=O)Nc2ccnc3ccc(OC)cc23)C(C(=O)OCC)C1 (stereo not drawn) | -2.21 | 0 | -2.59
Cc1ccccc1C1CCN(c2ccc(C(=O)Nc3ccccc3)cn2)CC1 | -0.55 | -0.98 | -5.64

Compound | inhibition [1] [%] | inhibition [2] [%] | inhibition [3] [%]
O=C(Nc1ccc(-c2nc3ccccc3[nH]2)cc1)C1CCN(Cc2cccc(F)c2F)CC1 | 24.2 | 28.4 | 16
OCCN1CCN(C(=S)NC2CCCCC2)CC1 | -1.08 | -1.56 | -1.81
c1cncc(-c2cc(N3CCCCC3)nc(-c3ccncc3)n2)c1 | 8.22 | 6.14 | 4.53
CN(C)CCCOc1cccc(CCNCc2cccc(Oc3ccc(Cl)cc3)c2)c1 | 2.64 | 2.34 | 0
COc1ccccc1COc1c(C)nc(N)nc1N | -1.13 | -0.61 | -1.06
O=C(c1ccc(Cl)cc1)C1CCCN(C2CCN(CCc3ccccc3)CC2)C1 (stereo not drawn) | 12.5 | 17.3 | 13.8
O=C(c1ccc(Cl)cc1)N1CCOC(CCN2CCC(c3ccccc3)CC2)(c2ccc(Cl)c(Cl)c2)C1 (stereo not drawn) | 0.85 | -0.89 | -0.89
CCc1cccc(-n2c(=O)c3cccnc3n2CC(=O)NCc2ccccc2Cl)c1 | 9.08 | 9.17 | 4.33
CN(C)CCOC(=O)C1(O)CCC2CC1C2(C)C (stereo not drawn) | 2.52 | 2.06 | 2.45
O=C(N[C@H]1CCN(Cc2ccc(OC3CCN(Cc4ccccc4)CC3)c(Br)c2)C1)c1ccc(Cl)c(Cl)c1 | -0.92 | 2.97 | 0.77
N#Cc1ccc(N[C@@H](CC2CCCCC2)C(=O)N[C@@H]2CCCc3ccccc32)c2ccccc12 | 0.46 | 1.88 | 0.82
COc1ccccc1-c1csc(C(=O)NC2CCCCN(Cc3ccc(C(C)(C)C)cc3)C2)c1 (stereo not drawn) | 2.42 | 1.58 | 2.61
Cc1noc(-c2ccc3c(c2)CCN(CCC2CCC(NC(=O)/C=C/c4ccc(F)cc4)CC2)CC3)n1 (stereo not drawn) | 0.93 | -1.07 | -0.23
O=C(Nc1ccc(-c2nc3ccccc3[nH]2)cc1)c1cncc(Br)c1 | 4.2 | 2.44 | 1.81
N#Cc1cncc(-c2nc3c(N4CCC(Cc5ccccc5)CC4)cccc3n2C2CCNC2)c1 (stereo not drawn) | -0.31 | -0.39 | -0.61
Cc1cccc2nc(-c3ccc(-c4ccc(CN5CCC(N)C5)cc4)s3)[nH]c12 (stereo not drawn) | -3.3 | 0.94 | -2.11
Cc1cc(=NN=Cc2ccc(F)cc2)c2cc(C(F)(F)F)ccc2[nH]1 | 2.35 | 2.57 | 0.92
Cc1ccc(Cn2ncc(NC3CCNCC3)c(Cl)c2=O)cc1NC(=O)Nc1ccc(-c2ccccc2)cc1 | 5.14 | 9.28 | 5.29
